Data published in PubChem BioAssay AID925 (National Center for Advancing Translational Sciences (NCATS), 2007).
Where “and” joins values, the source holds several entries; their conditions need not be identical. Equal entries are not always repeated. Among all 65,000 compounds or so, about 40 (0.06%) were called active. This excerpt belongs to a sample that is enriched for actives. Values without a mark were called inactive. Calls follow the shape of the dose curve; as a rule, active = well fitted activation curve with a large enough effect; inconclusive = small, poorly fitted or top-dose-only effect; inactive = flat fitted curve, though single readings scatter.
Potency is read from the fitted curve at half-maximal effect.

Assay: qHTS Assay for Modulators of Hemoglobin Beta Chain Splicing; as to activation: 0% is about no effect
Conditions: HBB splicing reporter cell assay, EGFP reporter with mutant IVS2-654 intron; Potency: activation; series mostly up to 46.1 µM; activation: at the top concentration
Text: NIH Chemical Genomics Center [NCGC]
NIH Molecular Libraries Screening Centers Network [MLSCN]
PI Name: Dr. Ryszard Kole
Modulation of Alternative Splicing as Therapy
Abnormal splicing is associated with a number of diseases, including cancer and genetic diseases such as cystic fibrosis, muscular dystrophy and beta-thalassemia. Alteration of disease associated splicing patterns provides a promising target for treatment. […] Mutations in the second intron of the beta-globin gene at positions are clinically relevant and cause mis-splicing which results in an out of frame gene product.
EGFP-654 and 705 HeLa Cells as screen system.
HeLa cell lines were stably transfected with a construct in which the EGFP (enhanced green fluorescent protein) cDNA was interrupted by the second intron of the beta-globin gene (IVS2-654). The ISV2 intron contains mutations which cause mis-splicing of EGFP and premature termination of EGFP which results in a nonfluorescent protein product. […] Expression of the transgene was driven by the CMV promoter. We concluded that a low molecular weight compound, which restored correct splicing of intron 2 would also generate functional EGFP protein, resulting in a fluorescent signal. Thus, the HeLa cells that express the EGFP-654 construct can be used for high throughput screening of a chemical library.
NCGC Assay Protocol Summary:
High Throughput Screening. Freshly thawed HeLa EGFP-654 cells were seeded in 5 ul of optimem media (Invitrogen) containing 2 % fetal calf serum (Hyclone) and 1x penicillin/streptomycin (Invitrogen) at a concentration of 500 cells per well in 1536-well plates. Cells were incubated overnight at 37C in 5% CO2. The next day, cells were treated with DMSO, 500 nM antisense ISV2 654 PNA control oligo, or library compound and allowed to grow at 37C in 5% CO2 for 2 days. The PNA oligo blocked the mutation site in the intron and allowed proper (wild type) splicing to occur, resulting in full length EGFP expression and also allowed for optimization of the assay parameters. Plates were read in the Acumen Explorer (TTP Labtech) using 488 nm laser excitation and 500-520 nm emission PMT filter in a 1 x […] capture mode. Fluorescnet Fluorescent objects ranging in size from […] were measured and the total peak GFP intensity for each well was used for data analysis.
Keywords: Thalassemia, beta-thalassemia, beta-globin, EGFP, ISV2 654, ISV2 705, SSO, PNA, antisense, splicing, MLSMR, MLSCN, NIH Roadmap, qHTS, NCGC
In the case of C[C@]1(C(=O)NCCc2c[nH]c3ccccc23)C=C[C@@H](Cc2ccccc2)N1C(=O)c1ccccc1, the “activation” value is reported as -1.89%.
With COCCNc1ccnc(-c2cccc(NS(C)(=O)=O)c2)n1 the “activation” value was -0.582%.
In the case of O=S(=O)(O)c1ccc(O)c2ncccc12.O=S(=O)(O)c1ccc(O)c2ncccc12.[Zn], the “activation” value is reported as 0.245% [at 9.22 µM, normalised to 500 nM splice-correcting PNA].
In the case of COC(=O)c1ccc(C(NC(=O)OCc2ccccc2)/C(C)=C/[C@@H](C)C(=O)NCc2cc(C)on2)cc1 (stereo partly specified), the “activation” value is reported as 0.55%.
With O=C(O)/C(=C/c1c(C(=O)O)[nH]c2cc(Cl)cc(Cl)c12)c1ccccc1 the “activation” value was -0.728%.
For ClC(Cl)(Cl)C(N1CCN(c2ccccc2)CC1)N1CCN(c2ccccc2)CC1, the activation was 3.1% [at 9.22 µM, normalised to 500 nM splice-correcting PNA].
With C/C(CCN1CCc2nc(-c3ccccc3)c(-c3ccccc3)cc2C1)=N\O[C@@H](C)c1cn([C@@H]2COC[C@@H]2O)nn1 the activation was -1.08% [at 9.22 µM, normalised to 500 nM splice-correcting PNA].
For Cn1c(=O)n2n(c1=O)[C@H]1[C@H](O)[C@H]3O[C@H]3C(=O)[C@H]1CC2, the activation was 0.301% [at 9.22 µM, normalised to 500 nM splice-correcting PNA].
With CC(=O)CC(C)C the “activation” value was -0.025%.
For CS(=O)(=O)N1CCC[C@@]2(CCN(c3ccncc3)C2)C1, the “activation” value was 0.825%.
With COCCn1c(=O)c(-c2ccccc2)nc2cnc(N3CCOCC3)nc21 the “activation” value was 0.139%.
In the case of c1ccc(CNc2ncncc2-c2cccnc2)cc1, the “activation” value is reported as -0.097%.
For COC(=O)[C@@]1(Cc2ccccc2)[C@H]2c3cc(C(=O)N(C)C)n(CCSCCO)c3C[C@H]2CN1C(=O)c1ccccc1, the “activation” value was -0.366%.
In the case of O=C(Nc1cccc(F)c1)N1CC2(CCN(C(=O)c3cnccn3)CC2)C1, the “activation” value is reported as -0.736%.
In the case of O=c1cc(-c2ccccc2)[nH]c2nc(Cl)ccc12, the “activation” value is reported as 2.33%.
In the case of COc1ccccc1CNc1ncnc2ccc(-c3ccc4c(c3)OCO4)cc12, the “activation” value is reported as -0.815%.
For C[C@]12C=CC(=O)C=C1CC[C@@H]1[C@@H]2C(=O)C[C@@]2(C)[C@H]1CC[C@]2(O)C(=O)CO, the “activation” value was 1.63%.
For COc1ccccc1-c1cc(NCc2cccs2)ncn1, the “activation” value was 0.429%.
For N#Cc1cccc(-c2nc3cnc(N4CCNCC4)nc3n(C3CC3)c2=O)c1, the “activation” value was -0.0364%.
With FC(F)(F)c1ccccc1-c1nc(-n2ccnc2)c2ccccc2n1 the “activation” value was -0.152%.
With O=C(O)[C@H](CCc1ccccn1)c1ccccc1 the activation was 1.34% [at 9.22 µM, normalised to 500 nM splice-correcting PNA].
In the case of O=C(O)[C@@H](S)[C@H](S)C(=O)O, the activation is reported as -1.17% [at 9.22 µM, normalised to 500 nM splice-correcting PNA].
For CC(C)(C)c1ccc(OC2C=CC(C#Cc3ccccc3)OC2CO)cc1 (stereo unspecified), the activation was -0.074% [at 9.22 µM, normalised to 500 nM splice-correcting PNA].
In the case of O=C1OCCC=C1[C@@H](O)CCc1ccccc1, the activation is reported as 3.64% [at 9.22 µM, normalised to 500 nM splice-correcting PNA].
In the case of Cc1ccccc1-c1nc(N(C)Cc2ccco2)c2ccccc2n1, the “activation” value is reported as -0.212%.
With O=C(c1ccco1)N1CCC[C@@]2(CCN(c3ccccc3)C2)C1 the “activation” value was -0.234%.
For O=C(O)c1ccc(C(=O)O)c2c(C(=O)O)ccc(C(=O)O)c12, the activation was -1.01% [at 9.22 µM, normalised to 500 nM splice-correcting PNA].
For COC(=O)[C@@]1(Cc2ccc(F)cc2)[C@H]2c3cc(C(=O)N(C)C)n(CCc4c[nH]c5ccc(OC)cc45)c3C[C@H]2CN1C(=O)c1ccccc1, the “activation” value was 0.012%.
With CN1CCc2[nH]nc(-c3n[nH]c4c3CN(C)CC4)c2C1 the “activation” value was 1.49% [at 9.22 µM, normalised to 500 nM splice-correcting PNA].
With CC(C)c1ccc2c([Si](C)(C)C)c3c(nc2c1)-c1cccc(=O)n1C3 the “activation” value was 0.415%.
With Nc1ccc2c3c(cccc13)C(=O)NC2=O the Potency was 31.6 µM (active).
With COC(=O)[C@@]1(C)C=C[C@@H](Cc2ccccc2)N1C(C)=O the “activation” value was -0.493%.
In the case of BrC1C(Br)C(Br)C(Br)C(Br)C1Br (stereo unspecified), the “activation” value is reported as -0.892%.
In the case of C[C@H]1O[C@@H](CC(=O)O)Cc2c1c(O)c1c(O)cc(-c3cc(=O)c4c(=O)c5c(c(=O)c=4c3=O)C[C@H](CC(=O)O)O[C@@H]5C)c(O)c1c2O, the activation is reported as 4.76% [at 9.22 µM, normalised to 500 nM splice-correcting PNA].
In the case of CN1CCN(c2ncncc2-c2ccc(C(=O)N(C)C)cc2)CC1, the “activation” value is reported as -0.722%.
With CN(C)CCCn1c2ccccc2c2cnccc21 the activation was 4.04% [at 9.22 µM, normalised to 500 nM splice-correcting PNA].
For COc1ccc2[nH]cc(CCNc3ncnc4ccc(-c5ccc(C(=O)N(C)C)cc5)cc34)c2c1, the “activation” value was -3.75%.
For CC(=O)N1CCC2(CC1)CCN(c1ccncc1)CC2, the “activation” value was -0.407%.
For CCNc1ncc2ncc(=O)n(CCc3ccccc3)c2n1, the “activation” value was 0.539%.
In the case of CCON=C1C(C)(C)C(C)(C)C(C)(C)C1(C)C, the activation is reported as 1.16% [at 9.22 µM, normalised to 500 nM splice-correcting PNA].
For CC(C)(C)[Si](OCC[C@@H]1C[C@@]1(C)[C@@H](NP(=O)(c1ccccc1)c1ccccc1)c1ccccc1)(c1ccccc1)c1ccccc1, the “activation” value was -1.23%.
For O=C(c1ccco1)N1CCC2(CC1)CCN(c1ncccn1)CC2, the “activation” value was 6.14%.
In the case of CC(=O)OCC1OC(C#CCCCc2ccccc2)C=CC1OC(C)=O (stereo unspecified), the activation is reported as -0.748% [at 9.22 µM, normalised to 500 nM splice-correcting PNA] and 1.62% [at 9.22 µM, normalised to 500 nM splice-correcting PNA].
For O=C(c1ccco1)N1CCC[C@@]2(CCN(Cc3nccs3)C2)C1, the “activation” value was 0.678%.
For O=c1c(-c2cccs2)nc2cnc(Oc3ccccc3)nc2n1-c1ccccc1, the “activation” value was 7.2%.
For CC(C)CC1(C(=O)NCc2ccccn2)C=CCN1C(=O)c1ccccc1 (stereo unspecified), the “activation” value was -0.315%.
In the case of Cc1cc(Cl)ccc1OCC(=O)Oc1c(Cl)c(Cl)c(Cl)c(Cl)c1Cl, the “activation” value is reported as 0.153% [at 9.22 µM, normalised to 500 nM splice-correcting PNA].
With C[C@@H]1O[C@@H](O[C@@H]2[C@@H](O)[C@H](OCCc3ccc(O)c(O)c3)O[C@H](CO[C@@H]3O[C@H](CO)[C@@H](O)[C@H](O)[C@H]3O)[C@H]2OC(=O)/C=C/c2ccc(O)c(O)c2)[C@H](O)[C@H](O)[C@H]1O the “activation” value was -0.894%.
For CCCC[C@@H]1C[C@H]1C(NC(=O)c1ccc(-c2ccccc2)cc1)c1ccc(-c2ccccc2)cc1 (stereo partly specified), the “activation” value was 1.8%.
With CCN(CC)CCCCn1c(-c2ccccc2)nc2c(N3CCOCC3)nc(C)nc21 the “activation” value was -0.944%.
With C=CCOC(=O)c1ccccc1C(=O)OCC=C the “activation” value was 2.26%.
With Cc1noc(C)c1-c1nccc(N2CCOCC2)n1 the “activation” value was -1.02%.
For COc1ccc(COC(=O)N/N=C2/C[C@@H](O)[C@@H](O)[C@@H]3[C@@H]4C(=O)N([C@@H](C)c5ccccc5)C(=O)[C@H]4CC[C@@H]23)cc1, the activation was 0.743% [at 9.22 µM, normalised to 500 nM splice-correcting PNA].
With CN1C(=O)C[C@H](c2ccccc2)C1=O the activation was 0.654% [at 20.6 µM, normalised to 500 nM splice-correcting PNA].
With Cc1noc(C)c1-c1nc(Nc2ccccc2)c2ccccc2n1 the “activation” value was -0.209%.
For CN(C)C(=O)c1ccc(-c2cncnc2Nc2ccccc2)cc1, the “activation” value was -0.328%.
With O=C(O)[C@@H](O)Cc1ccccn1 the activation was 2.62% [at 9.22 µM, normalised to 500 nM splice-correcting PNA].
With COc1ccc(OC)c([C@H](O)CNC(=O)CN)c1 the activation was 1.06% [at 20.6 µM, normalised to 500 nM splice-correcting PNA].
With CC[N+](C)(CC)CCC[n+]1c(-c2ccccc2)c2cc(N)ccc2c2ccc(N)cc21 the activation was -0.429% [at 20.6 µM, normalised to 500 nM splice-correcting PNA].
In the case of COc1ccc2[nH]cc(CCNc3nc(-c4cccc(NS(C)(=O)=O)c4)nc4ccccc34)c2c1, the “activation” value is reported as -1.42%.
With COCCNc1ncnc2ccc(-c3cccnc3)cc12 the “activation” value was -0.174%.
For O=C(c1cnccn1)N1CCC[C@@]2(CCN(Cc3ccncc3)C2)C1, the “activation” value was 3.89%.
In the case of CN(C)c1cc2c(Nc3ccc4c(cnn4Cc4ccccc4)c3)ncnc2cn1, the “activation” value is reported as 0.878%.
For COc1ccc(-n2c(=O)c(-c3cn(C)c4ccccc34)nc3cnc(OC)nc32)cc1, the “activation” value was 1.65%.
For COc1ccc2[nH]cc(CCNc3cc(-c4ccccc4CN(C)C)ncn3)c2c1, the “activation” value was -1.5%.
For Cc1cc(C(=O)O)ccc1[N+](=O)[O-], the activation was “inactive”.
With CN(C)C(=O)c1ccc(-c2cncnc2NC2CCNCC2)cc1 the “activation” value was -0.451%.
For O=C(O)[C@@H]1[C@@H](C(=O)O)[C@]23C[C@@]2(C(=O)O)[C@]2(C(=O)O)CCC3=C3CCCC312, the activation was 0.251% [at 9.22 µM, normalised to 500 nM splice-correcting PNA].
In the case of CCCCNc1nc(C)nc2c1nc(-c1ccccc1)n2CCCCN(CC)CC, the “activation” value is reported as -0.934%.
For N#CCCn1c(=O)c(-c2cc(F)cc(F)c2)nc2cnc(Oc3ccccc3)nc21, the “activation” value was -1.62%.
With OC(CCl)CCl the “activation” value was -0.303%.
In the case of COC(=O)C1(C)C=CC2(CCCCC2)N1C(C)=O (stereo unspecified), the “activation” value is reported as -0.264%.
For N#Cc1cccc(-c2ccc3ncnc(NCc4cccs4)c3c2)c1, the “activation” value was -0.857%.
With COC(=O)[C@H](C)[C@H]1C[C@]1(C)[C@H](NC(=O)OCc1ccccc1)c1ccccc1 the “activation” value was 0.936%.
With COc1ccc(Br)c2c1C[C@H](C(=O)O)CC2 the activation was 3.18% [at 9.22 µM, normalised to 500 nM splice-correcting PNA].
In the case of COc1ccc(/C=C/NC(=O)c2ccc(OC)cc2)cc1, the activation is reported as 0.0031% [at 9.22 µM, normalised to 500 nM splice-correcting PNA].
